According to PubChem BioAssay (EPA / NIEHS):
Active and inactive are the calls of the source. How the source made its calls: active means hit-call score of the fitted dose curve at least 0.9, where 1 is the maximum; inactive means score below 0.9.

read-out: KRT18 (gene 3875); test: BSK_BF4T_Keratin818: BioMAP Diversity Plus: BF4T Assay for Keratin 818 Biomarker Activity (AID 2284266); settings: primary human bronchial epithelial cells with fibroblasts
Experimental: BSK_BF4T is a cell-based, multiplexed-readout assay that uses bronchial epithelial cells and dermal fibroblasts, a human vascular primary cell, with measurements taken at 24 hours after chemical dosing in a microplate: 96-well plate.BSK_BF4T_Keratin818 is an assay component measured in the BSK_BF4T assay. It measures Keratin 8/18 antibody related to regulation of gene expression using ELISA technology.Data from the assay component BSK_BF4T_Keratin818 was analyzed at the endpoint, BSK_BF4T_Keratin818, in the positive analysis fitting direction relative to DMSO as the negative control and baseline of activity. Using a type of binding reporter, gain or loss-of-signal activity can be used to understand protein changes. To generalize the intended target to other relatable targets, this assay endpoint is annotated to the 'cell adhesion molecules' intended target family, where the subfamily is 'keratin'.
The levels of cell surface (or secreted, indicated by the prefix "s") biomarker endpoints were measured by ELISA. Overt cytotoxicity to cells in confluent adherent cultures (all systems other than the BT system) was assessed by measuring total protein levels using sulforhodamine B (SRB) staining in parallel cultures at the time of biomarker measurements, indicated as SRB endpoints. For proliferation assays for adherent cell types, individual cell types are cultured at sub-confluence and relative cell numbers quantified by SRB staining at time points optimized for each system (48 h: 3C and CASM3C systems; 72 h: BT and HDF3CGF systems; 96 h: SAg system). SRB was performed by staining cells with 0.1% SRB after fixation with 10% TCA and reading wells at 560 nm.Viability and proliferation of PBMC (T cells) was quantified by Alamar Blue reduction for the SAg and BT systems. For PBMC viability (referred to as PBMC Cytotoxicity within the assay endpoint names), cells were plated (75,000/well in a 96-well plate) and then chemical samples added for 1 h before addition of activators, SEB and TSST-1 (20 ng/mL final concentration each). Cells were incubated for 90 h. Then, Alamar Blue (20 uL/well) (Invitrogen, Cat DAL1100) was added for 6 h, and the plates were read with a fluorescence microplate reader at 546/580 nm (excitation/emission). For PBMC proliferation, cells were plated and activated as above but incubated for only 16 h prior to addition of Alamar Blue. Plates were read after 6 h.

SMILES	outcome
O=C(O)C(F)(F)C(F)(F)C(=O)O	inactive
NC(=O)C(F)(F)C(F)(F)F	inactive
CC(O)C(F)(F)C(F)(F)F (centres undefined)	inactive
O=C(O)C=CC(F)(C(F)(F)F)C(F)(F)F	inactive
O=C(O)C(F)(OC(F)(F)C(F)(F)C(F)(F)F)C(F)(F)F (centres undefined)	inactive
O=S(=O)(F)C(F)(F)C(F)(F)C(F)(F)C(F)(F)C(F)(F)C(F)(F)C(F)(F)C(F)(F)F	inactive
C=CC(=O)OCC(F)(F)C(F)F	inactive
FC(F)(F)C(F)(C(F)(F)F)C(F)(F)C(F)(F)CC1CO1 (centres undefined)	inactive
OCC(F)(F)OC(F)(F)C(F)(F)OC(F)(F)C(F)(F)OC(F)(F)F	inactive
OCC(F)(F)OC(F)(F)C(F)(F)OC(F)(F)C(F)(F)OC(F)(F)CO	inactive
O=C(O)C(F)(F)OC(F)(F)C(F)(F)OC(F)(F)F	inactive
O=C(O)C(F)(F)OC(F)(F)C(F)(F)OC(F)(F)C(=O)O	inactive
OCC(F)(F)OC(F)(F)C(F)(F)OC(F)(F)CO	inactive
COC(=O)C(F)(F)C(F)(F)OC(F)(C(F)(F)F)C(F)(F)OC(F)=C(F)F (centres undefined)	inactive
